# In PubChem BioAssay (NCI):
# This is part of a sample that, as a whole, favours compounds with a hit. Of some 83,000 tested, about 20% had one in any assay.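 A percent growth of 40 corresponds to 60% growth inhibition; 0 means no net growth; -100 means all cells died. Active threshold: below 10.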 A number with no mark means an inactive call. Activity calls are given as the source filed them.
# Tested on: HOP-92 NSCLC
# Experiment: NCI-60 one-dose screen, 48 h (100 = growth as untreated, 0 = no growth, -100 = all killed)
# Conditions: 10 µM
row,SMILES,growth
1,COCCOC(=O)NC(=O)Nc1ccc(C(=O)c2ccc(Cl)cc2)cc1,32.9%
2,Cc1cnc(C=O)c2cccc([N+](=O)[O-])c12,61.2%
3,COc1ccc(-c2nc(SCC(=O)c3ccc(Br)cc3)[nH]c(=O)c2C#N)cc1,85.9%
4,COc1cccc2c1C(=O)c1c(O)c3c(c(O)c1C2=O)C[C@@](O)(C(=O)COC(=O)c1ccccc1)C[C@@H]3OC1CC(N)C(O)C(C)O1 (stereo partly specified),-77.9% (active)
5,Fc1ccc2[nH]c3c(NCCCN4CCOCC4)ncnc3c2c1,63.9%
6,CC(C)c1[nH]nc2c(NCc3ccc(-c4ccccn4)cc3)nc(SCCN)nc12,-11.1% (active)
7,COc1ccc(NC(=O)CCn2cnc3c(cc(-c4ccccc4)n3-c3ccccc3)c2=O)cc1,69.1%
8,CNC(=O)c1cc(Oc2ccc(NC(=O)Nc3ccc(Cl)c(OC4CCCCC4)c3)c(F)c2)ccn1,36%
9,CCCCCCCCCCCCCCCCn1cc[n+](C)c1,-80.2% (active)
10,O=C1/C(=C/c2cccs2)CCC/C1=C\c1cccs1,66%
11,COC(=O)C1(C(=O)OC)C2C(=O)C3C(C21)C3(C(=O)OC(C)(C)C)C(=O)OC(C)(C)C (stereo unspecified),97.8%
12,COc1ccc(Cn2cc3c(c2-c2ccccc2)CC(C)(C)c2cnoc2-3)cc1,59.9%
13,CC(C)C[C@H](NC(=O)Cn1ccc2ccccc2c1=O)B(O)O,99%
14,Cc1cc(Nc2cccc(F)c2)nc(NCc2ccccc2)n1,-2.56% (active)
15,O=C(/C=C/c1ccc(Cl)cc1)c1ccc(Br)cc1,111%
16,Cc1cc2cc3c(=O)[nH]c(=O)cc-3n(CC(O)C(O)C(O)CO)c2cc1C (stereo unspecified),111%
17,N#Cc1cnc2ccc(NCc3cnc[nH]3)cc2c1Nc1ccc(F)c(Cl)c1,51.9%
18,Cn1c(=O)c2[nH]c(C(O)c3ccc(Cl)cc3)nc2n(C)c1=O (stereo unspecified),76.1%
19,Cc1ccc(S(=O)(=O)Nc2cccc3[nH]c(C(F)(F)F)nc23)cc1,-3.66% (active)

row,SMILES,growth
1,CCCCCCCOc1cccc(/C=C2/C(=O)N=C3SCCCN32)c1,62.8%
2,Cc1ccc(C)c(S(=O)(=O)NC2c3ccccc3Oc3ccccc32)c1,59.6%
3,Nc1nc2c(nnn2C2CC(O)C(CO)O2)c(=O)[nH]1 (stereo unspecified),43.7%
4,Cc1nc2cc(-n3c(-c4ccc(F)cc4)nc4ccccc4c3=O)ccc2n1Cc1ccccc1,-15.6% (active)
5,CCN(CCCNC(=O)Cc1cc(=O)oc2cc(N(C)C)ccc12)CCNc1ccnc2cc(Cl)ccc12,59.5%
6,COc1cc(-c2nc3ccccc3[nH]2)ccc1OCC(=O)N=Nc1c(O)[nH]c2ccccc12,78.1%
7,O=C(OCc1ncc(-c2ccc(C(F)(F)F)cc2)c(NC2CCCCCC2)n1)c1c(F)c(F)c(F)c(F)c1F,6.29% (active)
8,COc1cc(C2=Nc3c/c(=C\c4c(O)[nH]c5ccc(Cl)cc45)ccc3=N2)cc(OC)c1OC,-61.5% (active)
9,COc1ccc(OC)c([N+](=O)[O-])c1C=O,91.1%
10,COc1ccc(-c2nnc(COc3ccc(NC(=O)Nc4cccc(C(F)(F)F)c4)cc3F)o2)cc1,25.5%
11,COc1ccc(C(=O)n2nc(CC(=O)NCc3ccccc3)nc2N)cc1,111%
12,NC1CCC(Nc2nc(NCc3ccc(-c4ccccc4O)nc3)c3ncn(C4CCCC4)c3n2)CC1 (stereo unspecified),-17.7% (active)
13,COc1ccc(CSc2nc3cc(OC)c(OC)cc3c(=O)n2-c2ccc(OC)cc2OC)cc1,75.5%
14,CCCCCCN=C(N)CCCCCCCCCCC(N)=NCCCCCC,8.01% (active)
15,O=C(COCc1c(-c2ccccc2)no[n+]1[O-])Nc1nc(-c2ccc(Cl)cc2)cs1,86.8%
16,O=[N+]([O-])c1ccc2c(c1)Cc1cc(I)ccc1-2,89.4%
17,CN(C)CCCN(Cc1ccccc1O)C(=S)Nc1ccc(Cl)cc1,86.8%
18,CS(=O)(=O)Nc1ccc(Nc2c3ccccc3nc3cc(Cl)ccc23)cc1,-10.7% (active)
19,COc1ccc(/C=C2\CCC3C(CCCC34OCCO4)C2=O)cc1 (stereo unspecified),92.3%

# Tested on: NCI-H522 lung
# Experiment: as above
# Conditions: 10 µM
row,SMILES,growth
1,COCCOC(=O)NC(=O)Nc1ccc(C(=O)c2ccc(Cl)cc2)cc1,10.7%
2,Cc1cnc(C=O)c2cccc([N+](=O)[O-])c12,96%
3,COc1ccc(-c2nc(SCC(=O)c3ccc(Br)cc3)[nH]c(=O)c2C#N)cc1,95.4%
4,COc1cccc2c1C(=O)c1c(O)c3c(c(O)c1C2=O)C[C@@](O)(C(=O)COC(=O)c1ccccc1)C[C@@H]3OC1CC(N)C(O)C(C)O1 (stereo partly specified),-85.8% (active)
5,Fc1ccc2[nH]c3c(NCCCN4CCOCC4)ncnc3c2c1,58.1%
6,CC(C)c1[nH]nc2c(NCc3ccc(-c4ccccn4)cc3)nc(SCCN)nc12,-54.8% (active)
7,COc1ccc(NC(=O)CCn2cnc3c(cc(-c4ccccc4)n3-c3ccccc3)c2=O)cc1,45.1%
8,CNC(=O)c1cc(Oc2ccc(NC(=O)Nc3ccc(Cl)c(OC4CCCCC4)c3)c(F)c2)ccn1,9.84% (active)
9,CCCCCCCCCCCCCCCCn1cc[n+](C)c1,-87.4% (active)
10,O=C1/C(=C/c2cccs2)CCC/C1=C\c1cccs1,76.7%
11,COC(=O)C1(C(=O)OC)C2C(=O)C3C(C21)C3(C(=O)OC(C)(C)C)C(=O)OC(C)(C)C (stereo unspecified),111%
12,COc1ccc(Cn2cc3c(c2-c2ccccc2)CC(C)(C)c2cnoc2-3)cc1,43.3%
13,CC(C)C[C@H](NC(=O)Cn1ccc2ccccc2c1=O)B(O)O,28.6%
14,Cc1cc(Nc2cccc(F)c2)nc(NCc2ccccc2)n1,6.89% (active)
15,O=C(/C=C/c1ccc(Cl)cc1)c1ccc(Br)cc1,82.6%
16,Cc1cc2cc3c(=O)[nH]c(=O)cc-3n(CC(O)C(O)C(O)CO)c2cc1C (stereo unspecified),96.2%
17,N#Cc1cnc2ccc(NCc3cnc[nH]3)cc2c1Nc1ccc(F)c(Cl)c1,10.2%
18,Cn1c(=O)c2[nH]c(C(O)c3ccc(Cl)cc3)nc2n(C)c1=O (stereo unspecified),96.7%
19,Cc1ccc(S(=O)(=O)Nc2cccc3[nH]c(C(F)(F)F)nc23)cc1,-6.23% (active)

row,SMILES,growth
1,CCCCCCCOc1cccc(/C=C2/C(=O)N=C3SCCCN32)c1,23.6%
2,Cc1ccc(C)c(S(=O)(=O)NC2c3ccccc3Oc3ccccc32)c1,31.6%
3,Nc1nc2c(nnn2C2CC(O)C(CO)O2)c(=O)[nH]1 (stereo unspecified),24.4%
4,Cc1nc2cc(-n3c(-c4ccc(F)cc4)nc4ccccc4c3=O)ccc2n1Cc1ccccc1,44.5%
5,CCN(CCCNC(=O)Cc1cc(=O)oc2cc(N(C)C)ccc12)CCNc1ccnc2cc(Cl)ccc12,56.8%
6,COc1cc(-c2nc3ccccc3[nH]2)ccc1OCC(=O)N=Nc1c(O)[nH]c2ccccc12,80.1%
7,O=C(OCc1ncc(-c2ccc(C(F)(F)F)cc2)c(NC2CCCCCC2)n1)c1c(F)c(F)c(F)c(F)c1F,38.4%
8,COc1cc(C2=Nc3c/c(=C\c4c(O)[nH]c5ccc(Cl)cc45)ccc3=N2)cc(OC)c1OC,24.9%
9,COc1ccc(OC)c([N+](=O)[O-])c1C=O,76.9%
10,COc1ccc(-c2nnc(COc3ccc(NC(=O)Nc4cccc(C(F)(F)F)c4)cc3F)o2)cc1,-21.2% (active)
11,COc1ccc(C(=O)n2nc(CC(=O)NCc3ccccc3)nc2N)cc1,104%
12,NC1CCC(Nc2nc(NCc3ccc(-c4ccccc4O)nc3)c3ncn(C4CCCC4)c3n2)CC1 (stereo unspecified),-55.2% (active)
13,COc1ccc(CSc2nc3cc(OC)c(OC)cc3c(=O)n2-c2ccc(OC)cc2OC)cc1,68.6%
14,CCCCCCN=C(N)CCCCCCCCCCC(N)=NCCCCCC,23.9%
15,O=C(COCc1c(-c2ccccc2)no[n+]1[O-])Nc1nc(-c2ccc(Cl)cc2)cs1,81.1%
16,O=[N+]([O-])c1ccc2c(c1)Cc1cc(I)ccc1-2,95.7%
17,CN(C)CCCN(Cc1ccccc1O)C(=S)Nc1ccc(Cl)cc1,96%
18,CS(=O)(=O)Nc1ccc(Nc2c3ccccc3nc3cc(Cl)ccc23)cc1,16.2%
19,COc1ccc(/C=C2\CCC3C(CCCC34OCCO4)C2=O)cc1 (stereo unspecified),-1.7% (active)
